# Most compounds without a hit are left out; they make up all but 3.5% or so of the library.
# TEAD-YAP block: TEAD-YAP interaction inhibition | HEK-TIYL cells, TEAD-Gal4/YAP UAS-luciferase luminescence | inhibition, % at 9.12 µM | hit rate 1.4% among 640,000 | AID 1259422; in the data active means inhibition above about 32%;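 further: 0% = median of test compound wells and 100% = reference inhibitor wells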
# MITF primary: blocks human microphthalmia-associated transcription factor. hit rate 0.91% among 650,000. AlphaScreen MITF homodimerization, bead proximity signal. inhibition, % at 2.6 µM; in the data active means inhibition above about 50%;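 further: 0% = vehicle wells with protein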
# Target sequence (O75030 whole entry, looked up): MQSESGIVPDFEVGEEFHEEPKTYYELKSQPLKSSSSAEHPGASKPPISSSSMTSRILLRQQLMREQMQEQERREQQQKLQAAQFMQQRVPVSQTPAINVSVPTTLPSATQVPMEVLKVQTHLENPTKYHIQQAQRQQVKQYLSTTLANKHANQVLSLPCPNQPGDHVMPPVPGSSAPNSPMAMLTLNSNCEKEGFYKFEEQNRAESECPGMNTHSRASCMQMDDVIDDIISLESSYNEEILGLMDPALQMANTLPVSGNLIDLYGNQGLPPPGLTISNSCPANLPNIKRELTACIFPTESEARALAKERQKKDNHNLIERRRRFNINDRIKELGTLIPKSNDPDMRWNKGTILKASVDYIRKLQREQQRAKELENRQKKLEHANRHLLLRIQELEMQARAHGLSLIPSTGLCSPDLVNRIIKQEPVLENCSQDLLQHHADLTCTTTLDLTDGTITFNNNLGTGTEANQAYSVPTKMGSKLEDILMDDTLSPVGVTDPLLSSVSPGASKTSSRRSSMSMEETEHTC
# GPR151 activ: activators of human GPR151; PathHunter beta-arrestin GPR151 cells, luminescence; hit rate 1% among 650,000; AID 1508602; activation, % at 11.2 µM; in the data active means activation above about 4.9%;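 further: 0% = median of compound wells and 100% = cells with positive control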
# FBW7 activator: activators of human E3 ligase FBW7; Q969H0; AlphaScreen FBW7–phospho-cyclin E peptide binding, activator screen; normalized activity (activation), % at 26.1 µM; hit rate 0.13% among 650,000; AID 1259310; in the data active means normalized activity above about 1.9%;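 further: purified mutant Fbw7 with reduced substrate affinity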
# Starred values were filed as active, the others as inactive.
SMILES,TEAD-YAP block,MITF primary,GPR151 activ,FBW7 activator
CC(=O)Nc1ccc(NC(=O)c2ccco2)cc1Cl,-8.4,2.3,-0.4,0.6
COc1cc(C2C(C(=O)OCCOc3ccccc3)=C(C)NC3=C2C(=O)CC(c2ccccc2)C3)ccc1O (centres undefined),5.9,2.9,-0.1,-0.2
N#Cc1cccc(CSc2nc3ccncc3[nH]2)c1,2.5,5.9,-0.7,0.8
CC(C)(C)P(=NC(=S)NCCCO)(N1CCCCCC1)N1CCCCCC1,72.6*,15.8,1.1,0.1
Cc1ncn(-c2ccc(Nc3ncc4cccc(-c5cnn(CC6CC6)c5)c4n3)cc2)n1,49.5*,10.7,0.5,0.2
O=C(NCCn1ccnc1)C1CC12CCN(Cc1nc(-c3ccccc3)cs1)CC2 (centres undefined),3.8,-3.3,-0.1,0.0
Cc1csnc1NC(=O)c1c(N)nc2c(c1C(F)(F)F)OC1=C(CCC1)O2,96.2*,6.2,0.6,-0.1
Oc1c(C(Nc2cccnc2)c2ccccc2F)ccc2cccnc12 (centres undefined),74.7*,51.0*,-1.8,-1.2
CCCNC(=O)c1ccc(S(=O)(=O)c2ccc(OC)cc2)c([N+](=O)[O-])c1,35.7*,-6.3,0.0,0.0
COc1ccc(C(=O)/C=C/Nc2cccc(O)c2)cc1,87.0*,-2.4,-5.6,-0.2
Cc1ccnc(NC(c2cccnc2)c2ccc3ccc(C)nc3c2O)c1 (centres undefined),15.4,-5.0,2.5,-0.2
C[C@H](O)[C@H]1NC(=O)[C@H]2CN(C(=O)Oc3ccc(F)cc3)CCN2C1=O,-30.6,-5.8,-1.8,0.0
CCOc1ccccc1C(=O)NNC(=O)COc1ccccc1C,-5.7,2.0,0.3,0.2
NC(=O)N/N=C/c1c2ccccc2cc2ccccc12,3.4,16.6,1.2,2.0*
COc1cc(CN2CCCCC2)c([N+](=O)[O-])cc1OC,6.5,-6.5,0.3,0.2
CCCc1oc2ccc(NS(=O)(=O)c3ccc(F)cc3)cc2c1C(=O)OCC,8.8,-3.6,0.8,-0.1
CCc1ccc(N(CC(=O)NC(C)CC)S(C)(=O)=O)cc1 (centres undefined),10.5,17.6,-1.2,1.9*
Cc1nc2sccn2c1-c1csc(Nc2ccc(Cl)cc2)n1,50.1*,14.3,-0.2,-0.1
CC(=O)Nc1ccc(Nc2nc(NCCCN3CCCC3=O)nc3c2ncn3-c2ccsc2)cc1,39.9*,13.9,-0.7,-0.3
COc1ccc(-c2csc3ncnc(Cl)c23)cc1OC,33.9*,13.1,1.5,1.8
Cc1ccc(S(=O)(=O)C(CNS(=O)(=O)c2ccccc2)c2cccs2)cc1 (centres undefined),5.4,21.1,0.4,0.3
O=C(Nc1ccc2oc(-c3cccc(F)c3)nc2c1)c1cc([N+](=O)[O-])ccc1Cl,37.0*,12.8,-0.1,0.2
COc1cccc(/C=N\Nc2ncc(F)c(N3CCOCC3)n2)c1O,40.6*,85.6*,0.6,-0.6
O=c1cc(Nc2ccc3c(c2)OCCO3)[nH]c(=O)n1C1CCCCC1,58.2*,10.8,1.0,-0.3
Cc1cccc(OCC(=O)Nc2ccc(F)c([N+](=O)[O-])c2)c1,32.0*,1.1,0.5,-0.3
SMILES,TEAD-YAP block,MITF primary,GPR151 activ,FBW7 activator
Cc1c(O)ccc(/C=N/Nc2ncccc2[N+](=O)[O-])c1O,71.2*,-5.3,-9.2,-0.5
O=C(NC1CC1)c1cncc(-c2cccs2)c1,-7.3,17.9,-0.3,0.1
CC(=O)NC1C(OCc2ccccc2)OC(CO)C(O)C1OCc1ccccc1 (centres undefined),2.8,-7.3,-0.1,0.4
CN(C)Cc1ccc(NC(=O)/C=N/O)cc1,6.7,8.8,0.8,0.0
Cc1ccc(CN2C(=O)CSc3ccc(C(=O)NC4CCCCCCC4)cc32)cc1,-7.9,6.1,0.9,0.1
N#CS/C=C/C(=O)c1ccccc1,51.5*,1.6,-0.4,0.1
Cc1ccc(Nc2nc(-c3c(C)nc4ccccn34)cs2)c(C)c1,53.1*,-2.1,-0.5,-0.1
Cc1c(C(=O)NC(C)C)sc2ncnc(N3CCN(c4ccccc4)CC3)c12,2.1,17.5,1.3,2.1*
Cn1c(SCc2nc(-c3cccs3)no2)nnc1-c1ccco1,4.4,9.2,2.1,0.1
Cc1cc(OCC(=O)Nc2ccncc2)cc(C)c1Br,32.7*,-5.1,-0.5,0.0
COc1ccc(Nc2nc(NCc3ccco3)c3ccccc3n2)cc1,50.0*,6.7,1.8,-0.2
O=C(O)CCCCN1C(=O)CSC1=S,37.6*,23.6,-1.0,0.2
COCCCN1C(=O)C(=O)/C(=C(\O)c2ccccc2)C1c1cccc(F)c1 (centres undefined),-9.9,-5.8,0.4,-0.4
N#CCc1nc2cc(C(F)(F)F)ccc2s1,-1.6,8.3,3.5,-0.1
Cc1ccc(Oc2ccc(N3C(=O)c4cccc([N+](=O)[O-])c4C3=O)cc2)cc1C,32.7*,-6.1,0.9,-0.1
O=C(CNC1CCCCC1)Nc1c2c(nc3c1CCC3)CCC2,-6.7,39.9,-0.4,-0.1

# From PubChem BioAssay
